The results in this text go back to PubChem BioAssay AID1445 (SRMLSC, 2008).

By inhibition is commonly meant the change of the read-out against control, counted positive when it falls.

About 910 (0.41%) of roughly 220,000 compounds were called active. Only a selection was taken, and actives are over-represented in it overall. Measured potencies and affinities stand elsewhere. Values without a mark were called inactive.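 How the source made its calls: active means primary inhibition above the hit cutoff, then over 50% inhibition at one or more dose response concentrations (cut at about 23% in these data, passing the limit was not always enough); inconclusive means conflicting primary data, or primary hits not chosen for dose response; inactive means low primary inhibition, or under 50% at every dose.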

For the assay, the target named is Aminopeptidase N (Plasmodium falciparum (isolate 3D7)) (UniProt O96935). Nature of the assay: malaria alanyl aminopeptidase activity blockers – biochemical, fluorogenic H-Leu-NHMec substrate, 1536-well (AID 1445).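 Further: plate controls were DMSO full reaction for no effect and no enzyme background for full effect.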 The note with it: recombinant M1AAP, H-Leu-NHMec fluorogenic kinetic assay; at 30 µM, stronger effect = higher value unless noted.
Aminopeptidase N (Plasmodium falciparum (isolate 3D7)), sequence (O96935 whole entry, looked up): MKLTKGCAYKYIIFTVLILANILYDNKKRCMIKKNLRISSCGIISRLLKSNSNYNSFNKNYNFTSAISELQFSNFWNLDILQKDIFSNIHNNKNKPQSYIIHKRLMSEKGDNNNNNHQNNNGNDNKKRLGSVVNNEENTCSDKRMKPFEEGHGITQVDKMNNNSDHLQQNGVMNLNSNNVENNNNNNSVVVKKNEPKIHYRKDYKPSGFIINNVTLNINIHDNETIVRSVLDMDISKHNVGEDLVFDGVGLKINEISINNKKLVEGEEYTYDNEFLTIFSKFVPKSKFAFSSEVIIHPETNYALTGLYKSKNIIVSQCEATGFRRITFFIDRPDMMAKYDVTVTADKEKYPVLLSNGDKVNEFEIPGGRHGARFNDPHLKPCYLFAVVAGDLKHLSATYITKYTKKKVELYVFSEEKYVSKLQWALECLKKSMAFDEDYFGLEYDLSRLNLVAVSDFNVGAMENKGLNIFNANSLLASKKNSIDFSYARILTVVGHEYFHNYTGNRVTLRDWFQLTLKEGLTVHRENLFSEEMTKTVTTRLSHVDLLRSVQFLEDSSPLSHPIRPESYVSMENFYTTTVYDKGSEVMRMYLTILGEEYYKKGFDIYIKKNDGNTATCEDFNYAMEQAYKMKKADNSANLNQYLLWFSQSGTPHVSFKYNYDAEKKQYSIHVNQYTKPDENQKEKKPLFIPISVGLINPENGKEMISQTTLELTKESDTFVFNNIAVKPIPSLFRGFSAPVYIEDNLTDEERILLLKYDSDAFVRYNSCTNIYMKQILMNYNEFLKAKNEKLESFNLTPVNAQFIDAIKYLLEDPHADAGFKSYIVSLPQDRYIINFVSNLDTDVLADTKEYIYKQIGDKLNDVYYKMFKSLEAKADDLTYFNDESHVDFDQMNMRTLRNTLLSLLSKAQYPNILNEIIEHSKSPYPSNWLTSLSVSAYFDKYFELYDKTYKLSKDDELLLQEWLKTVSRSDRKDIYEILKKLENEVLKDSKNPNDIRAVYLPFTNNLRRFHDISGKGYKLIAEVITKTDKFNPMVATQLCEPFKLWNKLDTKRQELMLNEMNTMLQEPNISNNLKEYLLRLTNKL
For the compound `CCCC[C@@H]1CNC(=S)N1CCCc1cc(OC)c(OC)c(OC)c1`, the inhibition was 2.36%.
As for `Cc1cccc2c1Sc1ccccc1CC2=O`, the inhibition was 7.62%.
Then `O=c1c(-c2nc3ccccc3s2)cccn1Cc1ccc(Cl)cc1`, with 2.06%.
For `OCCN1CCN(CCOc2ccccc2-c2ccccc2)CC1` the value was -1.14%; for `Cc1ccc(-c2csc3ncnc(NS(=O)(=O)c4ccc(Cl)cc4)c23)cc1`, -5.44%; for `O=C1c2ccccc2C(=O)N1c1nc2nccc(-c3ccccc3)n2n1`, -0.09%.
As for `CC(C)C1NC2(C(=O)c3ccccc3C2=O)C2C(=O)N(c3ccc(F)cc3)C(=O)C12` (stereo unspecified), the inhibition is 0.46%.
In the case of `CS(=O)(=O)N1CCC(C(=O)Nc2cccc(Cl)c2)CC1`, the inhibition is -2.4%.
Then `S=C(Nc1ccc(Br)cc1)N1CCn2cccc2C1c1cccnc1` (stereo unspecified), with 10.1%.
Consider `CN(C)CCCNC(=S)Nc1ccc(Br)cc1`, for which the inhibition is -1.23%.
Then `N=c1c(C(=O)NCc2ccco2)cc2c(=O)n3ccccc3nc2n1Cc1ccccc1`, with 11.6%; and `C1CCN(c2nc3nonc3nc2NCC2CCOCC2)CC1`, with 7.54%.
Then `O=c1nc(/C=C/c2ccc(-c3ccc(F)cc3)o2)cc(C(F)(F)F)[nH]1`, with 27.6% (active); and `Cc1nc(-c2cccc(NS(=O)(=O)c3ccc4ccccc4c3)c2)cs1`, with 11.2%.
For `Cc1ccc(N2C(=O)c3ccccc3C2=O)cc1C` the value was 2.18%; for `CCc1n[nH]c(=S)n1/N=C/c1ccccc1OCc1ccc(Cl)cc1`, 3.79%; for `C(=N\Nc1nc2ccccc2[nH]1)/c1ccncc1`, 5.02%.
As to `CCN=C1S/C(=C\c2cc(Br)ccc2OCC(=O)OCC)C(=O)N1CC`, the inhibition was 3.81%.
In the case of `N#CC(C#N)=C1C=CC=CN1/C(=C\c1ccco1)C(=O)c1ccc(Cl)cc1`, the inhibition is 17.2%.
Then `Cc1ccc(S(=O)(=O)c2nc(NN(C)C)sc2Cl)cc1`, with 2.25%; and `O=C(/C(=C/O)N=Nc1ccccc1)c1ccncc1`, with 18.4%; and `O=C(NNC(=O)c1ccccc1O)c1ccco1`, with 5.04%.
For `CCC1=NN2C(=N)/C(=C\c3ccc(OCc4cc(=O)n5nc(CC)sc5n4)c(OC)c3)C(=O)N=C2S1` the value was 32.8%; for `C=C(C)c1cccc(C(C)(C)NC(=O)Nc2cc(C)ccn2)c1`, 14.8%; for `COc1cccc(C(=O)OCC(=O)c2c[nH]c3ccccc23)c1O`, 6.87%.
For `COCCn1c(=NC(C)=O)sc2cc([N+](=O)[O-])ccc21` the value was 1.15%.
For `O=C(O)C(Cc1ccccc1)N1C(=O)/C(=C/c2cccs2)SC1=S` (stereo unspecified), the inhibition is 11.1%.
In the case of `CC(=O)N1CCN(c2ccc(Oc3nnnn3-c3ccccc3)cc2)CC1`, the inhibition was 2.19%.
For `COc1ccc(NC(=O)C2C3C=CC(C3)C2C(=O)NCc2ccco2)cc1` (stereo unspecified) the value was 4.82%.
For `O=C1Nc2ncccc2OC1CCO` (stereo unspecified) the value was 1.94%; for `COc1cc(/C=N/n2cnnc2)ccc1OS(=O)(=O)c1ccccc1[N+](=O)[O-]`, -1.85%.
For `CCOC(=O)N1CCN(c2c(N3CCN(c4cccc(C(F)(F)F)c4)CC3)c(=O)c2=O)CC1` the value was 4.51%; for `CCc1ccc2nc(N3C(=O)C(O)=C(C(=O)c4ccco4)C3c3cccs3)sc2c1` (stereo unspecified), 14.9%.
Turning to `COc1ccc(NS(=O)(=O)c2ccc(C)cc2)c([N+](=O)[O-])c1`, the inhibition is 3.88%.
For `COc1ccc(/C=C/C(=O)NCc2cnn(C)c2C)cc1COc1ccc(Br)cc1` the value was -0.2%; for `Cc1ccnc2nc(C(=O)Nc3ccc(S(=O)(=O)N4CCCC4)cc3)nn12`, -4.02%; for `Cc1cccc(NC(=O)CCCN2C(=O)c3ccccc3C2=O)n1`, -6.68%.
Then `COc1ccc(N2CCN(Cc3nc4ccsc4c(=O)[nH]3)CC2)cc1`, with 13.2%; and `CCOc1ccc(S(=O)(=O)Nc2cc(Cl)ccc2O)cc1`, with 24.5% (active); and `O=C1NC(=O)/C(=C\c2ccccc2OCc2ccccc2)S1`, with 12.7%.
Then `Cc1ccc(CN2C3CCCC2CC(NC(=O)c2ccc(C)cc2)C3)cc1` (stereo unspecified), with -1.65%; and `Cc1ccc(C(=O)Nc2ccccc2C(=O)N2CCCCCC2)cc1`, with 4.87%; and `Cn1cc([N+](=O)[O-])c(C(=O)NNC(=O)c2ccc([N+](=O)[O-])cc2)n1`, with 1.97%.
For `COCc1cc(C)nc(OCC(=O)N/N=C\c2cc(C)n(-c3cccc(C(F)(F)F)c3)c2C)c1C#N`, the inhibition is 6.82%.
For `COC(=O)c1ccc(COc2ccc(/C=C(\C#N)c3nc4ccccc4[nH]3)cc2OC)o1` the value was 12.6%; for `CCOC(=O)c1ccc(NC(=O)COc2ccc(S(=O)(=O)N3CCCC3)cc2)cc1`, 10.4%.
For `COc1ccc(N=C2NC(=O)/C(=C/c3ccco3)S2)cc1` the value was 7.45%; for `c1ccc(-c2ccc(CN3C[C@@H]4C(c5ccccc5)C5(c6ccccc6)CC4(C5)[C@H]3c3ccccc3)cc2)cc1` (stereo partly specified), -2.33%.
For `CCCCOc1ccc(C(=O)O)cc1` the value was 9.1%; for `O=C(Cn1cnc2c(nnn2Cc2ccccc2)c1=O)c1ccc(Cl)cc1`, 2.57%; for `CC(C)CNc1nc(S(=O)(=O)c2ccccc2)c(Cl)s1`, -9.9%.
`COC(=O)CC[C@@H](C(=O)O)N1C(=O)c2ccccc2C1=O`: the inhibition was 1.27%.
Then `Cc1nc(-c2cccc(S(=O)(=O)N3CC(C)OC(C)C3)c2)cs1` (stereo unspecified), with -2.63%; and `CCOC(=O)c1ccc(NC(=O)CSc2nccn2C)cc1`, with 13.7%.
For `CC(=O)N=c1sc2cc(C)ccc2n1C` the value was 3.39%; for `Cc1ccc(/C=N/NC(=O)c2cccs2)cc1[N+](=O)[O-]`, 5.44%.
Consider `CCC(=O)NC(=S)Nc1ccc(N2CCOCC2)cc1`, for which the inhibition is 4.46%.
`COC(=O)c1ccccc1NC(=O)Cn1cnc2ccc(S(=O)(=O)N3CCC(C)CC3)cc2c1=O`: the inhibition is 20.3%.
For `COc1ccc(C(=O)/C(=C/c2cccs2)c2nc3ccccc3o2)cc1` the value was 15.5%; for `O=C(NCc1cccs1)C1CCN(c2ccc(S(=O)(=O)N3CCOCC3)cc2Cl)CC1`, -0.57%.
Regarding `CN(C)CCNC(=O)NC1CCCCC1`, the inhibition was 4.13%.
